# Experimental data from PubChem BioAssay AID1851 (National Center for Advancing Translational Sciences (NCATS), 2009).
# In all, about 16,000 compounds went through this assay and about 5,800 (36%) were called active. About 23% were inconclusive and are not listed. The list shows a part of the results. Values without a mark were called inactive. Calls follow the shape of the dose curve; as a rule, active = well fitted curve in the direction sought with a large enough effect; inconclusive = small, poorly fitted or top-dose-only effect, or effect the other way; inactive = no such curve, though single readings can be large or run the other way.
# Target: Cytochrome P450 2C19 (Homo sapiens) (UniProt P33261)
# Assay: Cytochrome panel assay with activity outcomes
# Settings: recombinant CYP, pro-luciferin dealkylation, luminescence, p450-cyp2c19; series mostly up to 57.1 µM; activity, negative = inhibition: at the top concentration
# % is scaled to controls: 0 for no effect and ±100 for the full control effect.
# Chain of Cytochrome P450 2C19 (Homo sapiens) (P33261 whole entry, looked up): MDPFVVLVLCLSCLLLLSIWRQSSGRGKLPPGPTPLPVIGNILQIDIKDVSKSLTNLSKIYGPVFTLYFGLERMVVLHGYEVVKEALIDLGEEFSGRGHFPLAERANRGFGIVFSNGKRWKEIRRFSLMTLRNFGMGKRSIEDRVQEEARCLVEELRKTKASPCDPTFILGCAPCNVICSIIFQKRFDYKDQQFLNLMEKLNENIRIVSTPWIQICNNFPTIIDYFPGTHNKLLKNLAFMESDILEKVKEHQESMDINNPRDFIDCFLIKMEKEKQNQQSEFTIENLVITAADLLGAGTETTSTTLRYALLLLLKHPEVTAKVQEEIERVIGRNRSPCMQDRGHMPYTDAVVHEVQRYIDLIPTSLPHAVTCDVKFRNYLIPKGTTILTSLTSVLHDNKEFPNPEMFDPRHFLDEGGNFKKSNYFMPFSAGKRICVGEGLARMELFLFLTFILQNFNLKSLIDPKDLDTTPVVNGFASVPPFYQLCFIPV
Compound,"activity, negative = inhibition",AC50
CCn1c(/C=C2/C(=O)N(C)c3ccccc32)nc2ccccc2c1=O,–,15.8 µM (active)
Nc1ncnc2c1ncn2[C@@H]1CCCO1,14.6%,–
CS(=O)(=O)N(Cc1cc2ccccc2[nH]c1=O)C1CCCCC1,–,15.8 µM (active)
COC(=O)[C@H](C)[C@@H]1C[C@@]1(C)[C@@H](NC(=O)OCc1ccccc1)c1ccccc1,–,0.316 µM (active)
O=C(NCCCN1CCN(Cc2ccccc2)CC1)C1CCN(S(=O)(=O)N2CCCC2)CC1,-10.4%,–
CC(C)[C@@H](OCc1ccccc1)[C@H](C)/C=N\OC[C@@H](O)[C@@H]1O[C@@H]2OC(C)(C)O[C@@H]2[C@H]1O,-18.3% [at 11.4 µM],–
NCCCCC(=O)O,10.4%,–
[O-][N+]1(CC[N+]2([O-])CCCCC2)CCCCC1,25.1% [at 11.4 µM],–
COc1ccc(Oc2ncc3nc(C)c(=O)n(C)c3n2)cc1,-36%,–
O=C1C2=CC[C@@H]3C(=O)N(c4ccc(F)cc4F)C(=O)[C@H]3[C@H]2[C@H](O)[C@H]2O[C@H]12,-24% [at 11.4 µM],–
CCc1ccc2c(c1)cc(CN(C(=S)Nc1cccc(C)c1)C1CC1)c1nnnn12,–,2.24 µM (active)
Cc1c(C(=O)O)nc(/C=C\C(=O)O)[nH]c1=O,18.2% [at 11.4 µM],–
C/C(=N\N=C(c1ccccc1)c1ccccc1)c1cccs1,–,3.55 µM (active)
N/C(=N\OC(=O)c1cc(-c2ccccc2)nc2ccccc12)c1ccc(Cl)cc1,–,7.94 µM (active)
O=S(=O)(Nc1ccc(Cc2ccncc2)cc1)c1cccs1,–,0.0224 µM (active)
Cc1cccc(CN2CCN(CC(=O)O)C2=O)c1,-2.07%,–
Cc1ccc(CCN2CC(C(=O)NCCN3CCOCC3)CC2=O)cc1 (stereo unspecified),–,inactive
C[N+]1(CCCC[N+]2(C)CCCCCCC2)CCCCCCC1,34.1% [at 11.4 µM],–
O=C(c1ccco1)N1CCC2(CC1)CN(c1ccccn1)C2,-14.5%,–
CCNc1ncc2nc(-c3ccccc3)c(=O)n(C3CC3)c2n1,-28.2%,–
CC1CCN(C(NC(=O)c2ccco2)C(=O)c2ccccc2)CC1 (stereo unspecified),–,2 µM (active)
Cc1cc2cccc(C)c2nc1SCC(=O)N(C)c1nc(-c2ccccc2)cs1,-27.1%,–
O=c1c2ccccc2nc(SCc2ccccc2Cl)n1Cc1ccccc1,–,2.82 µM (active)
CS(=O)(=O)N1CCC2(CC1)CN(Cc1nccs1)C2,-13.6%,–

Compound,"activity, negative = inhibition",AC50
N#Cc1c(-c2ccccc2)ccnc1Oc1ccccc1,–,1.58 µM (active)
O=C(CSc1ccc(Cl)cc1)Nc1cccc(NC(=O)c2ccco2)c1,–,2.51 µM (active)
COc1ccc(-c2cc3ccccc3n2CC(O)CNCCO)cc1 (stereo unspecified),–,14.1 µM (active)
Cc1nc2cnc(Oc3cccc(Cl)c3)nc2n(CCC#N)c1=O,-38%,–
CN(C)c1ccc(C(c2ccc(N(C)C)cc2)c2ccc([N+](=O)[O-])cc2)cc1,-36.9% [at 11.4 µM],–
CC(=O)OC[C@@H]1O[C@H](CCO/N=C\[C@@H](C)[C@H](OCc2ccccc2)C(C)C)C=C[C@@H]1OC(C)=O,-11.7% [at 11.4 µM],–
CCOC(=O)c1c(NC(=O)c2c(C)noc2C)sc2c1CCCCC2,-4.88%,–
Cc1n[nH]c(C)c1S(=O)(=O)N1CCOCC1,2.95%,–
CCn1c2ccccc2c2cc(NC(=O)C(C)Oc3ccc(OC)cc3)ccc21 (stereo unspecified),–,0.398 µM (active)
COc1cc(C)cc(OC)c1/C=C\C(=O)O,-0.542% [at 11.4 µM],–
COc1cccc(Nc2ncc3nc(-c4cccs4)c(=O)n(CCC#N)c3n2)c1,8.8%,–
N#Cc1ccc(CN2CCCC3(CCN(S(=O)(=O)c4ccccc4)CC3)C2)cc1,–,15.8 µM (active)
CC1CN(C(=O)c2cc3c(s2)CCC3)CC(C)O1 (stereo unspecified),–,14.1 µM (active)
CCc1c(C)nc2ccc(Br)cc2c1Cl,–,3.55 µM (active)
COC(=O)C1=C(C)N=C2SC(C)C(=O)N2C1/C=C/c1ccccc1 (stereo unspecified),–,5.01 µM (active)
COc1ccc(C=NC(CO)C(O)c2ccc([N+](=O)[O-])cc2)cc1 (stereo unspecified),-6.09%,–
COC(=O)[C@@H]1CC[C@H](C)[C@@H](c2ccc(C)cc2)N1C(=O)c1ccc(/C=N\O[C@@H](C)CN2CCCc3nc(C)c(C)cc32)cc1,24.5% [at 11.4 µM],–
Cc1ccc(S(=O)(=O)N(CC(=O)NCCC2=CCCCC2)Cc2ccccc2F)cc1,–,4.47 µM (active)
COC(=O)[C@](C)(N)Cc1ccc(O)cc1,-6.96%,–
COc1ccc(O[C@H]2C=C[C@@H](c3ccccc3)O[C@@H]2CO/N=C(\C)CCN2CCc3nc(-c4ccccc4)c(-c4ccccc4)cc3C2)cc1,–,0.251 µM (active)
c1ccc(CNc2ncncc2-c2ccc3c(c2)OCO3)cc1,–,0.501 µM (active)
Cc1noc(C)c1-c1cncnc1NCc1ccccc1,–,inactive
C#CCSc1n[nH]c(-c2ccco2)n1,0.772% [at 11.4 µM],–
O=C(/C=C\c1ccc(O)c(O)c1)O[C@@H]1C[C@](O)(C(=O)O)C[C@@H](O)[C@@H]1O,5.78% [at 25.6 µM],–

Compound,"activity, negative = inhibition",AC50
COc1ccc(O[C@H]2C=C[C@@H](c3ccccc3)O[C@@H]2CO/N=C(\C)CCN2CCCCc3nc(C)c(C)cc32)cc1,–,2.51 µM (active)
O=C(c1ccccc1)c1c[nH]c(C(=O)NCc2cccnc2)c1,–,14.1 µM (active)
Cc1ccc(S(=O)(=O)N[C@H]2COC(=O)C/C=C\[C@@H](C)[C@H](NS(=O)(=O)c3ccc(C)cc3)COC(=O)C/C=C\[C@H]2C)cc1,30.4% [at 11.4 µM],–
COCCNC(=O)COc1ccc(OCCNC[C@@H](O)COc2ccccc2)cc1,-29.3%,–
O=C(O)c1nnsc1-c1ccc(-c2snnc2C(=O)O)cc1,-40.8% [at 11.4 µM],–
O=C(O)CCNc1ncnc2nc[nH]c12,35.9% [at 11.4 µM],–
CCOC(=O)Nc1ccc2c(c1)OCO2,–,20 µM (active)
O=C(c1ccncc1)N1CCC2(CC1)CCN(c1ncccn1)CC2,–,2.51 µM (active)
c1ccc(-c2ccc(N3CCCC4(CCNCC4)C3)cc2)cc1,–,15.8 µM (active)
CCOC(=S)SCC(=O)O,38.2% [at 11.4 µM],–
CN(C)C[C@H]1CCC2=C(C1=O)C(c1ccc(Cl)c(Cl)c1)C1=C(CC[C@H](CN(C)C)C1=O)O2,13.9% [at 11.4 µM],–
O=c1onc(-c2cccs2)n1Cc1ccccc1,–,1 µM (active)
O=C1/C(=C/c2cccnc2)SC(=S)N1Cc1ccco1,–,3.16 µM (active)
CN(C)CCSCCO,28.5% [at 11.4 µM],–
CCC(=O)N(C)/C=C1\Sc2ccccc2C1=O,–,20 µM (active)
Cn1c(=O)n(C)c2cc(/C=N/n3cnnc3)ccc21,–,17.8 µM (active)
Cc1ccc(C(=O)N/N=C/c2cc(C)n(-c3ccc(Br)cc3)c2C)cc1[N+](=O)[O-],-28.2%,–
COc1ccccc1N1CCN(Cc2cc(=O)n3ccsc3n2)CC1,–,17.8 µM (active)
OC[C@@H]1O[C@@H](n2cnc3c(NC4CCCC4)ncnc32)[C@@H](O)[C@H]1O,-9.07%,–
O=C(CCCN1CCC(O)(c2cccc(C(F)(F)F)c2)CC1)c1ccc(F)cc1,-23.7%,–
Cc1ccccc1-c1cncnc1NC1CCNCC1,2.18%,–
CCCCCCN1Cc2ccccc2C1,–,10 µM (active)
Oc1ccccc1-c1cc(-c2ccccc2)no1,–,7.94 µM (active)
O=C1C(=O)c2ccccc2C(O)=C1C(C1=C(O)c2ccccc2C(=O)C1=O)c1ccc(Cl)cc1,–,3.98 µM (active)

Compound,"activity, negative = inhibition",AC50
Cc1cc(OC(=O)c2cc(F)c(F)cc2Cl)nc(C)n1,24.4%,–
CC(=O)c1c(C(C)=O)c(C)n(NC(=O)c2ccccc2Cl)c1C,-23.6%,–
O=C(Cc1ccc(Br)cc1)OCC(=O)c1ccc2c(c1)OCCO2,–,15.8 µM (active)
C[n+]1cc2c3c(ccc2c2ccc4cc5c(cc4c21)OCO5)OCO3,–,6.31 µM (active)
CSc1nc(Sc2cccc(Cl)c2)c2ccccc2n1,–,6.31 µM (active)
CN(C)Cc1ccccc1-c1cc(NCc2ccccc2)ncn1,30.1%,–
COc1ccc(-n2c(=O)c(-c3ccc(F)cc3)nc3cnc(N4CCOCC4)nc32)cc1,-8.57%,–
COc1cccc(C2=NOC(C(=O)Nc3cccnc3)C2)c1 (stereo unspecified),–,10 µM (active)
COc1ccccc1NC(=O)Nc1nnc(-c2ccco2)s1,–,1.78 µM (active)
CC/C=C\CC[C@H](O)C1=CCCCC1=O,13.3% [at 11.4 µM],–
O=C(Cn1cccc1C(=O)c1ccccc1)NCc1cccs1,–,2.82 µM (active)
Clc1ccc(CO[C@@H](Cn2ccnc2)c2ccc(Cl)cc2Cl)cc1,–,0.0631 µM (active)
O=C(c1csnn1)N1CCC2(CC1)CCN(c1ccccn1)CC2,–,inactive
COCCn1c(=O)cnc2cnc(Nc3cccc(OC)c3)nc21,-17.7%,–
COC(=O)[C@@H]1CC[C@H](C)[C@@H](c2ccc(C)cc2)N1C(=O)c1ccc(/C=N\OCC[C@@H]2C=C[C@H](OC(C)=O)[C@H](COC(C)=O)O2)cc1,-15.5% [at 11.4 µM],–
CN1CCCC2(CCN(S(=O)(=O)c3ccccc3)CC2)C1,1.18%,–
CCn1c(SCC(=O)OC)nc2sc3c(c2c1=O)CCC3,–,8.91 µM (active)
CN(C)CCN1C(=O)C(O)=C(C(=O)c2cc3ccccc3o2)C1c1ccccn1 (stereo unspecified),-7.42%,–
CCNc1ncc2nc(-c3cccs3)c(=O)n(C)c2n1,2.33%,–
O=C(c1ccncc1)N1CCC[C@@]2(CCN(c3ccccc3)C2)C1,3.46%,–
Clc1ccc(-c2ccnc(Oc3cc(Cl)ccc3Cl)n2)cc1,–,0.316 µM (active)
Cc1ccc(S(=O)(=O)/C=C\C#N)cc1,–,5.01 µM (active)
OCCN(CO)CO,0.957% [at 11.4 µM],–
CN(Cc1ccco1)c1ncncc1-c1ccccc1C(F)(F)F,–,3.98 µM (active)
